From ChEMBL document CHEMBL3988442, “University of Dundee, Small-Polar-MMV Screening Library” (2021)

Columns and labels:
[1] = target: T1, Aspartate--tRNA(Asp/Asn) ligase (Mycobacterium tuberculosis (strain ATCC 25618 / H37Rv)) (UniProt P9WFW3); experiment: Assay for Asp RNA synthetase-1 from Mycobacterium tuberculosis; type: functional; set-up: scale not given: direction of the effect not stated beside the values; conditions: 30 µM; further: in the data most compounds retested in dose-response had high values
T1 sequence (whole entry): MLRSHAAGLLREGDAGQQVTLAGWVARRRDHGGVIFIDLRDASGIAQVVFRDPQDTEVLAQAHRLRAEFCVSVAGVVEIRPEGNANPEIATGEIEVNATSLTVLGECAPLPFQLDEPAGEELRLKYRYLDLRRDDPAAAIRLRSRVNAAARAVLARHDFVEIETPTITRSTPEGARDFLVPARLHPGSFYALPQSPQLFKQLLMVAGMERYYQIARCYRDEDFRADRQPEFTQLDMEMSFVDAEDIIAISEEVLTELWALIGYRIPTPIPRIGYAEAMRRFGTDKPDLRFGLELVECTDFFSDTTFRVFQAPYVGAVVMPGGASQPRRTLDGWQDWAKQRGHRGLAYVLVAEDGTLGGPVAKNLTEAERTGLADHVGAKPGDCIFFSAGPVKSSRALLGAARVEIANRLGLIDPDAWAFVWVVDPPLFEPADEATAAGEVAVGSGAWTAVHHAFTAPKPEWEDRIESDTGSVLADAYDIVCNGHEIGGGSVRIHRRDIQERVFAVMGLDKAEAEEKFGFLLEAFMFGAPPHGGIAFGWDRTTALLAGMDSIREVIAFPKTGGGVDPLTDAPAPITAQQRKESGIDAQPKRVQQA

[2] = target: Shiga toxin 2 (Escherichia coli O157:H7) (UniProt P09385+P09386); experiment: E. coli 0.157:H7 Shiga Toxin SOP - stx2 screening assay; type: functional; set-up: scale not given: direction of the effect not stated beside the values; conditions: 30 µM

In the case of O=C1OC2(CCNCC2)CN1CC(=O)N1CCCC1c1ccco1 (configuration not stated), the Percent Effect [1] is reported as -0.636% and the Percent Effect [2] is reported as -9.63%.
NC(=O)c1nnn(-c2ccc(Br)cc2)n1 showed a Percent Effect [1] of 3.66% and a Percent Effect [2] of -41.8%.
CCN1CCN(C2CCN(Cc3cc(C)on3)CC2)C1=O was tested, and the Percent Effect [1] was -3.97% and the Percent Effect [2] was -26.8%.
Work on Cc1cc(-c2cnc(NC3CC3)nc2-c2ccc(C)o2)on1 yielded a Percent Effect [1] of -2.52% and a Percent Effect [2] of 0.454%.
In the case of COc1ccccc1C1CNC(=O)c2nc(-c3cnn(C)c3)[nH]c2C1 (configuration not stated), the Percent Effect [1] is reported as 1.33% and the Percent Effect [2] is reported as -58%.
In the case of O=C(NC1(c2cccc(F)c2)CCOCC1)c1cc[nH]n1, the Percent Effect [1] is reported as 3.45% and the Percent Effect [2] is reported as -26.7%.
Work on C=C1c2ccccc2C(=O)N1CCC(=O)N1CCNC(=O)C1 yielded a Percent Effect [1] of -2.35% and a Percent Effect [2] of 25.2%.
CCC(C)(C)NC(=O)CN(C)C(c1cccc(F)c1)c1ccccn1 (configuration not stated) showed a Percent Effect [1] of -1.18% and a Percent Effect [2] of 15.1%.
O=C(O)c1ccc2ccc(N3CCN(CC4CC4)CC3)n2c1 was tested, and the Percent Effect [1] was -6.96% and the Percent Effect [2] was -15.7%.
Work on CN(Cc1ccccc1Br)C(=O)Cn1nc(-c2ccc(F)cc2)oc1=O yielded a Percent Effect [1] of 7.4% and a Percent Effect [2] of -11.3%.
Work on Nc1nc(C2CCN(C(=O)c3cscn3)CC2)cs1 yielded a Percent Effect [1] of 2.54% and a Percent Effect [2] of -10.9%.
Compound CCCc1noc(CCC(=O)NC(C)c2nnc3n2CCCCC3)n1 (configuration not stated) has a Percent Effect [1] of -4.13% and a Percent Effect [2] of -15.1%.
Cc1nn(C)c(Cl)c1C1CCCN1C(=O)c1ccc2c(c1)OCO2 (configuration not stated) gave a Percent Effect [1] of -0.434% and a Percent Effect [2] of 12%.
Cc1nc(C)n(CC2CCCN(c3ncnc4sccc34)C2)n1 (configuration not stated) showed a Percent Effect [1] of 1.08% and a Percent Effect [2] of 21.2%.
Compound CCc1nnc(CN2CCN(C(=O)c3ccccn3)CC2)o1 has a Percent Effect [1] of -0.577% and a Percent Effect [2] of 21.4%.
Work on Cc1ccccc1-c1noc(CN2CCn3c(nnc3C3CC3)C2)n1 yielded a Percent Effect [1] of -0.7% and a Percent Effect [2] of -48.8%.
For Cc1ccc2c(c1)CN(C(=O)c1ccccc1F)C(CN(C)C)CO2 (configuration not stated), the Percent Effect [1] was 5.11% and the Percent Effect [2] was 3.26%.
Work on CCN(CC)C(=O)c1ccn(COc2cc(C)cc(C)c2)n1 yielded a Percent Effect [1] of -7.43% and a Percent Effect [2] of -39.1%.
Work on O=C1CC(c2ccccc2)c2snc(C(=O)O)c2N1 (configuration not stated) yielded a Percent Effect [1] of -6.76% and a Percent Effect [2] of -1.61%.
For COc1ccc(C(=O)NCC(c2cccn2C)N2CCCC2)c(OC)c1 (configuration not stated), the Percent Effect [1] was -4.85% and the Percent Effect [2] was -22.3%.
O=S1(=O)C[C@@H]2[C@H](C1)N(Cc1ncc[nH]1)CCN2CC1CC1 showed a Percent Effect [1] of 0.123% and a Percent Effect [2] of 4.23%.
In the case of Cc1cc(C)n(CC2CN(Cc3cscn3)CCO2)n1 (configuration not stated), the Percent Effect [1] is reported as -1.81% and the Percent Effect [2] is reported as -3.38%.
In the case of Cn1cc(-c2cnc(N3CCCC3)nc2)cc1C(=O)O, the Percent Effect [1] is reported as -9.05% and the Percent Effect [2] is reported as 10.6%.
Compound CCc1nnc(CN(C)c2nc(C3CCCC3)nc3c2cnn3C)o1 has a Percent Effect [1] of -4.57% and a Percent Effect [2] of 13.2%.
Compound CC(C)c1cc(CNC(=O)N2CCC(Cc3cnn(C)c3)C2)on1 (configuration not stated) has a Percent Effect [1] of -3.72% and a Percent Effect [2] of 11%.
Compound O=C(c1cccc(S(=O)(=O)NCCCc2ncc[nH]2)c1)N1CCOCC1 has a Percent Effect [1] of 8.25% and a Percent Effect [2] of -13.2%.
CN1CCN(c2nc(O)c3c(-c4ccccn4)ccnc3n2)CC1 was tested, and the Percent Effect [1] was -3.26% and the Percent Effect [2] was 7.03%.
With CCN(CC)S(=O)(=O)N1CCCC(c2ccc(C(=O)O)cc2)C1 (configuration not stated) the Percent Effect [1] was -0.279% and the Percent Effect [2] was -2.52%.
Work on Cc1cccc(-c2nc(C)nn2CC(=O)N(C)C2CC2)c1 yielded a Percent Effect [1] of -4.28% and a Percent Effect [2] of 6.5%.
Compound Cc1ncc2c(n1)CN(Cc1nnc(Cc3ccccc3)o1)CC2 has a Percent Effect [1] of 0.379% and a Percent Effect [2] of -26.9%.
Work on CC(=O)N1CCCCC1c1cc(CO)[nH]n1 (configuration not stated) yielded a Percent Effect [1] of -3.86% and a Percent Effect [2] of 7.89%.
Cc1nc(C)n(CC2CCCCN2CCC(=O)Nc2cc(C)on2)n1 (configuration not stated) showed a Percent Effect [1] of -3.42% and a Percent Effect [2] of 5.91%.
Compound CNc1cc(C2CCCN2C(=O)c2ccc3oc(=O)n(C)c3c2)ccn1 (configuration not stated) has a Percent Effect [1] of 4.04% and a Percent Effect [2] of 7%.
O=C(c1ccn(-c2ccccc2Cl)n1)N1CCSCC1 gave a Percent Effect [1] of 1.45% and a Percent Effect [2] of 8.96%.
Compound COCCCN1CCCN(C(C)c2nc(C3CC3)no2)CC1 (configuration not stated) has a Percent Effect [1] of -9.76% and a Percent Effect [2] of -23.4%.
With CC(C)CN1CCC(NC(=O)c2ccc(F)cc2I)CC1 the Percent Effect [1] was -2.95% and the Percent Effect [2] was -20.7%.
With CC(=O)N1CC(=O)N(c2cnn(C)c2)CC12CCN(Cc1ccoc1)C2 (configuration not stated) the Percent Effect [1] was -2.35% and the Percent Effect [2] was 0.489%.
CC(C)CC(=O)N1C[C@@H]2CCN(c3ncccn3)C[C@@H]2C1 showed a Percent Effect [1] of 4.21% and a Percent Effect [2] of -21.6%.
For CN(Cc1cccs1)C(=O)CS(=O)(=O)Cc1ccc(Cl)c(Cl)c1, the Percent Effect [1] was 3.86% and the Percent Effect [2] was 0.473%.
CCS(=O)(=O)N1CCc2c(CN(C)Cc3ccco3)cncc2C1 gave a Percent Effect [1] of -0.0582% and a Percent Effect [2] of -1.96%.
Clc1ccccc1-c1nc(CNCCn2cccn2)cs1 gave a Percent Effect [1] of -1.68% and a Percent Effect [2] of 15.3%.
Compound CC(=O)c1cn(CCC(=O)NCCC(=O)O)c2ccccc12 has a Percent Effect [1] of -4.27% and a Percent Effect [2] of -25.1%.
Cc1cnn(CC2CN(Cc3nc(-c4ccoc4)no3)CCO2)c1 (configuration not stated) was tested, and the Percent Effect [1] was -3.63% and the Percent Effect [2] was 24%.
With Cc1nc(C2CCCN(C(=O)c3cc(Cl)c[nH]3)C2)no1 (configuration not stated) the Percent Effect [1] was -3.91% and the Percent Effect [2] was 0.906%.
With Cn1c(Cn2cccn2)nnc1C1CCN(Cc2cccnc2N)CC1 the Percent Effect [1] was -5.74% and the Percent Effect [2] was -18.3%.
For CN(Cc1nnc(C2CC2)n1C)C1CCN(Cc2ccc(F)cc2)C1 (configuration not stated), the Percent Effect [1] was 11.8% and the Percent Effect [2] was 9.62%.
